The record followed here is PubChem BioAssay AID504444 (National Center for Advancing Translational Sciences (NCATS), 2011).

Structures are written as SMILES. The whole screen tested about 360,000 compounds, of which about 7,500 (2.1%) were called active. Where a call stands in place of a potency, no number is given. Inconclusive results (about 20%) are left out. Calls follow the shape of the dose curve; as a rule, active = well fitted inhibition curve with a large enough effect; inconclusive = small, poorly fitted or top-dose-only effect, or effect the other way; inactive = flat fitted curve, though single readings scatter. Only a selection was taken, and actives are over-represented in it overall.
Potency is read from the fitted curve at half-maximal effect.

The nature of the assay: Nrf2 qHTS screen for inhibitors. Also: nearly all actives have a fitted effect of over 60% in size. The conditions noted are these: A549 ARE-Fluc reporter, luciferase luminescence, 18-24 h; series mostly up to 46 µM. Put shortly:
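A549 ARE_Fluc cells (5000/well, 5% FBS OPTI-MEM) pre-incubated 2 h, then treated with compounds 18-24 h at 37C/5% CO2 in concentration-response. CellTiter-Fluor viability read first; BugLite luciferase luminescence after 15 min at room temperature gives Nrf2 activity.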
(In general: In qHTS, concentration-response curves come from the screen itself.)
Regarding `COc1ccc2c(c1)CCc1c(C(=O)Nc3cc(C)ccc3O)noc1-2`, the Potency result was “inactive”.

For the molecule `Cc1cc(C)n(-c2c(F)c(F)c(COC(=O)c3ccccc3)c(F)c2F)n1`, the Potency entry was “inactive”. Still for that read-out and setting: for `COc1ccc(C(=O)NC2CC(C)(C)Cc3c2cnn3-c2ccccc2)c(OC)c1` (centres undefined) the value was 18.4 µM (active); for `C=CCn1c(SCc2cccc(F)c2)nc2cc(C(=O)N3CCC(C(N)=O)CC3)ccc2c1=O`, “inactive”. The same measure, in the same setting: for `CC(Nc1nc(C(F)(F)F)nc2ccccc12)c1cccs1` (centres undefined) the value was “inactive”. Turning to `Cc1cc(C)n2ncc(C(=O)N3CCCC3)c2n1`, the Potency result is “inactive”. On to `CN(C)CCNC(=O)c1ccc(Cl)c2cc3ccccc3nc12`, for which the Potency was 18.4 µM (active). Same read-out and setting: in the case of `O=[N+]([O-])c1ccc(S(=O)(=O)N2CCN(c3nc(-c4ccccc4)nc4ccccc34)CC2)cc1` it was “inactive”; in that of `COc1cccc(-c2ccc(C#N)c(SCC(=O)NCCc3ccc(Cl)cc3)n2)c1`, “inactive”. In the case of `CCCCCn1c(CCNC(=O)c2ccc(F)cc2)nc2ccccc21`, the activity change, negative = inhibition is 6.85% [at 9.27 µM] (inactive).

`CCOC(=O)CCC(NC(=O)c1ccc(CNc2nc3cc(C(F)(F)F)ccc3nc2C(=O)OCC)cc1)C(=O)OCC` (centres undefined): the Potency result was “inactive”. The same measure, in the same setting: in the case of `CC(C)OC(=O)c1ccc(NCc2cc(O)ccc2O)cc1Cl` it was “inactive”; in that of `Cc1oc2ccc(O)c(CN3CCCCC3)c2c1C(=O)Nc1cccc(C(F)(F)F)c1`, “inactive”.

Turning to `CCn1cc(NC(=O)Nc2ccc(OC)c(OC)c2)c(C(N)=O)n1`, the Potency result is “inactive”. On the same count and under the same terms, in the case of `CC(C)S(=O)(=O)c1csc(NC(=O)Nc2ccc(Cl)cc2)c1Cl` it was 20.6 µM (active); in that of `CC1CCCCN1S(=O)(=O)CCNC(=O)c1ccccc1` (centres undefined), “inactive”. On the same count and under the same terms, in the case of `CCOC(=O)C1=CN(Cc2ccc(Br)cc2)S(=O)(=O)N(C)C1C` (centres undefined) it was “inactive”; in that of `Cc1ccccc1NC(=O)NNC(=O)OC(C)(C)C`, “inactive”. The same measure, in the same setting: in the case of `CCCCCCn1nnc2sc(-c3ccccc3)cc2c1=O` it was “inactive”. `CC(C)(C)OC(=O)C[C@@H]1C/C=C\C[C@@H](CC(=O)N(CCO)Cc2ccccc2)C(=O)N[C@H](Cc2ccccc2)COC1=O`: the Potency result was “inactive”. On to `O=C(O)c1ccc(Cn2c(SCc3ccc(F)cc3)nc3ccncc32)cc1`, for which the Potency result was “inactive”. Still for that read-out and setting: in the case of `COc1cc2nc(NCC(C)c3ccccc3)n3nc(-c4ccccc4)nc3c2cc1OC` (centres undefined) it was “inactive”; in that of `Cc1cc(OCC(=O)Nc2ncn[nH]2)c(C)c(C)c1Br`, “inactive”. On the same count and under the same terms, in the case of `COc1ccc(CNC(=O)c2ccc(NC(=O)N3CC4CCCN4c4ccccc43)cc2)cc1` (centres undefined) it was “inactive”; in that of `COc1ccc(N2CCN(S(=O)(=O)c3ccc4c(c3)CC(=O)N4)CC2)cc1`, “inactive”. On the same count and under the same terms, in the case of `CCCCCCCCn1c2c(c(=N)c3c1CCC3)CCCC2` it was 9.2 µM (active); in that of `O=C(C(c1ccccc1)c1ccccc1)N1CCN(CC(O)COc2ccccc2)CC1` (centres undefined), “inactive”; in that of `COc1ccc(NC(C)=O)cc1NC(=O)CN1CCN(c2ccccn2)CC1`, “inactive”. `CCc1ccccc1OCC(=O)Nc1ccc(C)c(S(=O)(=O)N2CCCCCC2)c1`: the Potency is 25.9 µM (active). Same read-out and setting: for `O=S(=O)(c1ccccc1)c1nc(-c2ccccc2F)oc1NCc1cccnc1` the value was “inactive”.

`CCN(CC)CCCC(C)n1c2nc(=O)[nH]c(=O)c-2nc2cc(Cl)ccc21` (centres undefined): the Potency was 20.6 µM (active).

As for `CC1CC(C)CN(c2oc(-c3ccc(OCc4ccc(Cl)cc4)cc3)nc2C#N)C1` (centres undefined), the Potency entry is “inactive”. With `COc1c(Cl)cc(C(=O)N(Cc2ccccc2F)C2CCS(=O)(=O)C2)cc1Cl` (centres undefined), the Potency entry is “inactive”. The same measure, in the same setting: for `CCCCNc1nc2c(c(=O)n(C)c(=O)n2C)n1Cc1cccc(OC)c1` the value was 5.8 µM (active); for `CN(C)c1ccc(-n2cccc2/C=C2/SC(=Nc3ccc(F)cc3)NC2=O)cc1`, “inactive”. The same measure, in the same setting: for `COc1cc2c(cc1OC)C(Cc1cc(OC)c(OC)cc1[N+](=O)[O-])=NCC2` the value was “inactive”. On to `COc1cccc(OC2=NS(=O)(=O)c3ccccc32)c1`, for which the activity change, negative = inhibition was 1.62% [at 65.3 µM] (inactive).

On to `CC(=O)Nc1ccc(Nc2c3ccccc3nc3ccccc23)cc1`, for which the Potency was 5.8 µM (active). In the case of `CC(=O)NC(c1cccs1)c1cc(Br)c2cccnc2c1O` (centres undefined), the Potency result is “inactive”. Consider `C=CCn1c(C)cc(C2=NNC(=NCC)SC2)c1C`, for which the Potency is 16.4 µM (active). Still for that read-out and setting: for `Cc1oc(C)c2c(=O)cc(-c3ccc4c(c3)OCO4)cc(OC(=O)c3ccc(Cl)cc3)c12` the value was “inactive”; for `CCCCNC(=O)CSc1nc2ccc(NC(=O)CSc3nnc(N)s3)cc2s1`, 16.4 µM (active). With `Cc1cccc(CSc2nnc(Cn3c(=O)sc4ccccc43)n2C)c1`, the Potency entry is “inactive”. Same read-out and setting: for `Cc1ccc(NC(=O)COc2ccc(/C=N\NC(=O)c3cccnc3)cc2)cc1C` the value was “inactive”. On the same count and under the same terms, in the case of `O=C(c1cc(COc2ccc(F)c(F)c2)on1)N1CCOCC1` it was “inactive”; in that of `O=C(NCCNc1ccc([N+](=O)[O-])cc1Cl)c1ccccc1F`, 16.4 µM (active). Still for that read-out and setting: for `O=C(CN1CCN(c2nc(-c3ccccc3)cs2)CC1)NCc1ccc2c(c1)OCO2` the value was 23.1 µM (active); for `CCCCNC(=O)Cn1c(SCc2cccc(Cl)c2)nc2ccncc21`, “inactive”; for `COc1ccc(Cl)cc1C=CC=Nc1ccc(S(N)(=O)=O)cc1`, “inactive”. For the molecule `O=C(N/N=C/c1ccc(OC(=O)c2ccccc2Cl)cc1)c1ccc(O)cc1`, the Potency result was “inactive”. Consider `O=C(NCCC(=O)N1O[C@@H]2C=C[C@H]1C2)OCC1c2ccccc2-c2ccccc21`, for which the Potency entry was “inactive”. The same measure, in the same setting: for `CN(C(=O)CSc1nncc2ccccc12)C1CCCCC1` the value was “inactive”; for `Cn1nccc1C(=O)NC1CCCc2c1cnn2-c1ccc(F)cc1F` (centres undefined), 0.184 µM (active). Same read-out and setting: in the case of `Cc1cccc(CSc2nc3ccncc3n2CC(=O)N(C)C2CCCCC2)c1` it was “inactive”; in that of `O=C(Cc1ccc(NC(=O)C2CCCN(C(=O)C3CCCCC3)C2)cc1)Nc1cccc(C(=O)N2CCCCC2)c1` (centres undefined), “inactive”. The same measure, in the same setting: in the case of `O=C(Cc1ccc(-n2c(=O)[nH]c3ccccc3c2=O)cc1)N1CCN(c2cccc(Cl)c2)CC1` it was 16.4 µM (active); in that of `CN(CC(=O)Nc1ccc(Cl)cc1)CC(=O)Nc1cccc2ccccc12`, “inactive”; in that of `O=C(c1c(F)cccc1Cl)N1CCN(c2ccccn2)CC1`, “inactive”. Consider `CCN(CC)c1cc(NC2CCCCC2)c2c3c(onc13)-c1ccccc1C2=O`, for which the Potency entry was “inactive”. As to `O=C(c1cncc(Br)c1)N1CCN(c2ccc([N+](=O)[O-])cc2)CC1`, the Potency result was “inactive”. On the same count and under the same terms, in the case of `CCOc1ccccc1NC(=O)c1ccc2c(c1)CCN2S(=O)(=O)c1ccc(C)cc1` it was “inactive”.

In the case of `O=C(NC1CCCC1)C(=O)c1c[nH]c2ccccc12`, the Potency result is “inactive”.

Take `COc1ccc(CNC(=O)COc2ccccc2C(=O)c2cnn(-c3ccccc3)c2)cc1OC`: the Potency entry was “inactive”. Still for that read-out and setting: for `Cc1ccc(-n2c(=O)c3cccnc3n2CC(=O)Nc2ccccc2C(F)(F)F)cc1C` the value was “inactive”; for `CC(C)(C)OC(=O)NNc1c2ccccc2nc2ccccc12`, 23.1 µM (active). The same measure, in the same setting: for `Cc1ccc(C(=O)c2ccc(N3CCN(C)CC3)c([N+](=O)[O-])c2)cc1` the value was “inactive”; for `O=C1N[C@@H](c2ccccc2)COC(=O)[C@H](Cc2ccc(F)cc2)C/C=C\C[C@@H]1CC(=O)N(CCO)Cc1ccccc1`, “inactive”; for `Cc1cc2n(n1)C(c1cc(C(C)(C)C)c(O)cc1O)Nc1ccccc1-2` (centres undefined), “inactive”. In the case of `O=C(CSc1nc2ccccc2c(=O)n1CCCO)N1CCc2ccccc21`, the Potency result was “inactive”. As for `COC(=O)COc1ccc(S(=O)(=O)Nc2ccc(NC(C)=O)cc2)cc1`, the Potency entry is “inactive”.

As for `Oc1ccc(CN2CCN(c3ncccn3)CC2)cc1`, the Potency result is “inactive”. Same read-out and setting: in the case of `COc1ccc(CCNC(=O)COc2cc(C)cc3oc(=O)c(C)c(C)c23)cc1OC` it was “inactive”; in that of `Cc1ccc(NC(=O)c2oc3ccccc3c2NC(=O)Cc2cccs2)cc1`, “inactive”.

As to `Cc1ccc(S(=O)(=O)/N=C(\N)c2ccc(F)cc2)cc1`, the Potency entry is “inactive”. Same read-out and setting: in the case of `C=CCNC(=O)c1ccc2nc(-c3ccco3)c(-c3ccco3)nc2c1` it was “inactive”; in that of `COc1cccc(-n2cc(C(=O)NCc3cccc(Cl)c3)c3ccccc3c2=O)c1`, “inactive”. On the same count and under the same terms, for `CC(C)(c1ccccc1)c1ccc(OCCN)cc1` the value was “inactive”.

`O=C(NOCc1ccccc1)c1cccc([N+](=O)[O-])c1`: the Potency entry is “inactive”. With `COc1ccccc1N1CCN(C(=O)CCS(=O)(=O)c2ccc3c(c2)NC(=O)C(C)S3)CC1` (centres undefined), the Potency result is “inactive”. Regarding `Cc1c(C(=O)N/N=C/c2ccccc2)[nH]c2c([N+](=O)[O-])cccc12`, the Potency result is “inactive”. Still for that read-out and setting: in the case of `NS(=O)(=O)c1ccc(NC(=O)COC(=O)c2c3c(nc4ccccc24)/C(=C\c2ccc4c(c2)OCO4)CCC3)cc1` it was “inactive”; in that of `O=C(NCCCNc1ccc([N+](=O)[O-])cc1Cl)c1ccccc1F`, “inactive”.

`NS(=O)(=O)c1ccc(CCNC(=O)CNC(=O)Cc2ccccc2)cc1`: the Potency result is “inactive”.

With `COc1cc(NS(=O)(=O)c2ccc(NC(C)=O)cc2)cc(OC)c1`, the Potency is 5.8 µM (active). Same read-out and setting: for `CC1Sc2ccc(S(=O)(=O)CCC(=O)NCc3ccccc3Cl)cc2NC1=O` (centres undefined) the value was “inactive”; for `COc1cc(/C=N/NC(=O)c2ccccc2)ccc1OS(=O)(=O)c1ccccc1`, “inactive”. On the same count and under the same terms, in the case of `COc1cccc(/C=N/Nc2ccc(S(=O)(=O)Nc3ccccc3C(=O)O)cc2[N+](=O)[O-])c1O` it was “inactive”; in that of `CC(C)(C)OC(=O)C[C@@H]1C/C=C\C[C@@H](CC(=O)N[C@H](CO)Cc2ccccc2)C(=O)NC[C@@H](c2ccccc2)OC1=O`, “inactive”. On to `CC[C@]12c3[nH]c4ccc(Cl)cc4c3CCN1C(=O)[C@@H](CC(=O)NCCCOC)C[C@@H]2C(=O)N1CCN(C(=O)c2ccco2)CC1`, for which the Potency result is “inactive”. Take `Cc1cc(OCC(=O)NCC2(N(C)C)CCCCC2)cc(C)c1Cl`: the Potency result was “inactive”. On the same count and under the same terms, in the case of `CCCN(CC(=O)Nc1ccccc1C)C(=O)c1ccc2[nH]c3c(c2c1)CC(C)CC3` (centres undefined) it was 20.6 µM (active); in that of `CC(C[N+](C)(C)C)OC(N)=O` (centres undefined), “inactive”. The same measure, in the same setting: in the case of `Cc1ccc(N2CC(c3nnc(Cc4ccccc4Cl)o3)CC2=O)cc1` (centres undefined) it was “inactive”. On the same count and under the same terms, for `CCCN(C(=O)Cn1cc(S(=O)(=O)N2CCN(c3ccccc3F)CC2)c2ccccc2c1=O)c1cccc(C)c1` the value was “inactive”. With `O=C(C(Cl)Cl)N1CCN(c2ccccn2)CC1`, the Potency entry is “inactive”. On the same count and under the same terms, for `Cc1cc(C)cc(NC(=O)CSc2nc3nccnc3c(=O)n2CCc2c[nH]c3ccccc23)c1` the value was “inactive”. The same measure, in the same setting: in the case of `COc1cccc(/C=N\NC(=O)C2=NNC(=O)C2C)c1O` (centres undefined) it was “inactive”. As for `CCCOC(=O)c1[nH]c2c(c1C)C(=O)CC(c1cc(OC)c(OC)c(OC)c1)C2` (centres undefined), the Potency is 16.4 µM (active).

`CCOc1ccc(S(=O)(=O)N2CCCCC2)cc1NC(=O)CN1CCCC1c1cccs1` (centres undefined): the Potency is 8.2 µM (active).
